Measured values as given in PubChem BioAssay AID1159580 (chemical genetic matrix, 2015).
Among all 5,500 compounds or so, about 2,000 (36%) were called active. Another 18% or so got no clear call; they are omitted. Rule as the data show it: active = normalized growth mostly below about 0.91 (no sharp cut-off); inconclusive = no clear call, values can overlap the other calls; inactive = mostly above about 0.92. The list shows a part of the results.

Test: chemical genetic growth profiling, strain panel (AID 1159580);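 also: tested at 20 µM; growth read once vehicle control cultures reached saturation at 30 °C; 1 = growth at the plate median or of vehicle wells; lower values mean less growth of the strain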
Conditions: S. cerevisiae deletion strains, growth OD

Measured: normalized growth

NC/C=C/C(=O)O
inactive: locus YAL013W, strain DEP1, stronger effect = lower value 1.02 | locus YAL021C, strain ccr4, stronger effect = lower value 0.968 | locus YAL026C, strain drs2, stronger effect = lower value 0.997 | locus YAL030W, strain snc1, stronger effect = lower value 1 | locus YAL040C, strain CLN3, stronger effect = lower value 0.998 | locus YBL061C, strain skt5, stronger effect = lower value 1.01 | locus YBR009C, strain hhf1, stronger effect = lower value 1.01 | locus YBR021W, strain FUR4, stronger effect = lower value 1.01 | locus YBR023C, strain chs3, stronger effect = lower value 1 | locus YBR171W, strain sec66, stronger effect = lower value 0.985 | locus YBR229C, strain ROT2, stronger effect = lower value 1.01 | locus YBR231C, strain swc5, stronger effect = lower value 1.02 | locus YBR279W, strain paf1, stronger effect = lower value 1.01 | locus YCL011C, strain gbp2, stronger effect = lower value 0.983 | locus YCL016C, strain dcc1, stronger effect = lower value 1.01 | locus YCL029C, strain bik1, stronger effect = lower value 1.02 | locus YCL061C, strain MRC1 (second series), stronger effect = lower value 1 | locus YCL061C, strain MRC1, stronger effect = lower value 0.987 | locus YCL069W, strain vba3, stronger effect = lower value 0.992 | locus YCR088W, strain abp1, stronger effect = lower value 0.986 | locus YDL005C, strain med2, stronger effect = lower value 1.01 | locus YDL035C, strain GPR1, stronger effect = lower value 1.04 | locus YDL040C, strain nat1, stronger effect = lower value 1 | locus YDL074C, strain BRE1, stronger effect = lower value 0.986 | locus YDL101C, strain DUN1, stronger effect = lower value 1 | locus YDL134C, strain PPH21, stronger effect = lower value 1.01 | locus YDL185W, strain tfp1, stronger effect = lower value 1.02 | locus YDL192W, strain arf1, stronger effect = lower value 1.01 | locus YDR001C, strain nth1, stronger effect = lower value 0.987 | locus YDR069C, strain doa4, stronger effect = lower value 1.03 | locus YDR101C, strain arx1, stronger effect = lower value 1.02 | locus YDR137W, strain rgp1, stronger effect = lower value 1.01 | locus YDR150W, strain NUM1, stronger effect = lower value 1.01 | locus YDR159W, strain sac3, stronger effect = lower value 1.02 | locus YDR162C, strain NBP2, stronger effect = lower value 0.986 | locus YDR195W, strain ref2 1.01 | locus YDR297W, strain sur2, stronger effect = lower value 1.01 | locus YDR318W, strain mcm21, stronger effect = lower value 1.05 | locus YDR334W, strain swr1, stronger effect = lower value 1 | locus YDR335W, strain msn5, stronger effect = lower value 1.01 | locus YDR363W, strain ESC2, stronger effect = lower value 0.999 | locus YDR388W, stronger effect = lower value 1.01 | locus YDR392W, strain spt3, stronger effect = lower value 0.965 | locus YDR502C, strain sam2, stronger effect = lower value 0.999 | locus YEL003W, strain gim4, stronger effect = lower value 0.99 | locus YEL037C, strain rad23, stronger effect = lower value 0.982 | locus YEL061C, strain CIN8 (second series), stronger effect = lower value 0.99 | locus YEL061C, strain CIN8, stronger effect = lower value 1.01 | locus YER002W, strain NOP16, stronger effect = lower value 0.975 | locus YER015W, strain faa2, stronger effect = lower value 1.01 | locus YER016W, strain bim1, stronger effect = lower value 1.02 | locus YER110C, stronger effect = lower value 1.02 | locus YER111C, strain swi4, stronger effect = lower value 0.98 | locus YER155C, strain BEM2 (second series), stronger effect = lower value 1.01 | locus YER155C, strain BEM2, stronger effect = lower value 0.999 | locus YER167W, strain BCK2, stronger effect = lower value 1.05 | locus YFR010W, strain ubp6, stronger effect = lower value 1.01 | locus YGL078C, strain dbp3, stronger effect = lower value 0.994 | locus YGL086W, strain mad1, stronger effect = lower value 1.04 | locus YGL167C, strain pmr1, stronger effect = lower value 1.01 | locus YGL173C, strain kem1, stronger effect = lower value 1.01 | locus YGL227W, strain vid30, stronger effect = lower value 0.988 | locus YGL240W, strain doc1, stronger effect = lower value 1.02 | locus YGL248W, strain PDE1, stronger effect = lower value 1.01 | locus YGL253W, strain hxk2, stronger effect = lower value 1 | locus YGR078C, strain PAC10, stronger effect = lower value 1.01 | locus YGR135W, strain pre9, stronger effect = lower value 0.996 | locus YGR229C, strain SMI1, stronger effect = lower value 1.01 | locus YGR252W, strain gcn5, stronger effect = lower value 1.03 | locus YHR013C, strain ard1, stronger effect = lower value 0.999 | locus YHR027C, strain rpn1, stronger effect = lower value 1.01 | locus YHR030C, strain SLT2, stronger effect = lower value 1.01 | locus YHR079C, strain IRE1 (second series), stronger effect = lower value 1.01 | locus YHR094C, strain hxt1, stronger effect = lower value 1.01 | locus YHR129C, strain ARP1, stronger effect = lower value 1.02 | locus YHR142W, strain chs7, stronger effect = lower value 0.975 | locus YHR200W, strain rpn10, stronger effect = lower value 1.02 | locus YIL066C, strain RNR3, stronger effect = lower value 1.02 | locus YIL073C, strain SPO22, stronger effect = lower value 1.13 | locus YIL125W, strain kgd1, stronger effect = lower value 1.01 | locus YIR030C, strain dcg1, stronger effect = lower value 1.02 | locus YJL092W, strain hpr5, stronger effect = lower value 0.984 | locus YJL095W, strain BCK1 (second series), stronger effect = lower value 1.01 | locus YJL095W, strain BCK1, stronger effect = lower value 1.03 | locus YJL115W, strain asf1, stronger effect = lower value 0.994 | locus YJL129C, strain trk1, stronger effect = lower value 0.994 | locus YJL134W, strain LCB3, stronger effect = lower value 1.01 | locus YJL154C, strain vps35, stronger effect = lower value 0.987 | locus YJL164C, strain tpk1, stronger effect = lower value 0.989 | locus YJL166W, strain qcr8, stronger effect = lower value 1.02 | locus YJL168C, strain set2, stronger effect = lower value 1 | locus YJL187C, strain SWE1 (second series), stronger effect = lower value 1.01 | locus YJL187C, strain SWE1, stronger effect = lower value 1.02
